Shown are actives, neighbours in structure and some others; about 3% of the full set was active somewhere.
KCNH2 3.1 block: blocks the human KCNH2 3.1 channel isoform; 0.95% of 340,000 active; AID 720553; U2OS KCNH2 3.1, thallium flux FluxOr; active compounds read low; activity change, % (tested at about 1.8 µM);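 active = maximum activity change below -70%; inconclusive = maximum activity change from -70% to -50%; inactive = maximum activity change above -50%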;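 also: thallium influx rate constant from kinetic fluorescence after stimulation buffer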
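Channel expression came from 3.1 mutant virus (1.77 x 10^8 /mL) applied to suspended U2OS cells for 4 h. Flux was tracked with FluxOr dye plus Red40 quencher, and kinetic rate constants normalized to controls.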
LDHA inh: inhibitors of human lactate dehydrogenase A; AID 1347041; activity change, % (values are at about 110 or 230 µM); P00338; purified LDHA, NADH/diaphorase-resazurin fluorescence; active compounds read low; 0.15% of 480,000 active; in the data active = activity change below about -30%; inconclusive = mostly about -25% to -30%
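LDH5 2 nM; NADH 0.06 mM, pyruvate 0.2 mM; 200 mM Tris pH 7.4, EDTA, Tween-20; 5 min RT. Detection: diaphorase 0.133 mg/mL + resazurin 37 µM, fluorescence ex540/em590 at 0 and 20 min; normalized to enzyme-free and DMSO wells.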
KCNH2 WT inh: inhibitors of human wildtype KCNH2 potassium channel; U2OS, BacMam KCNH2, thallium flux FluxOr; active compounds read low; activity change, % at 1.84 µM; 0.37% of 340,000 active; AID 720551;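 active = maximum activity change below -70%; inconclusive = maximum activity change between -70% and -50%; inactive = maximum activity change above -50%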
Target sequence (Q12809 whole entry, looked up): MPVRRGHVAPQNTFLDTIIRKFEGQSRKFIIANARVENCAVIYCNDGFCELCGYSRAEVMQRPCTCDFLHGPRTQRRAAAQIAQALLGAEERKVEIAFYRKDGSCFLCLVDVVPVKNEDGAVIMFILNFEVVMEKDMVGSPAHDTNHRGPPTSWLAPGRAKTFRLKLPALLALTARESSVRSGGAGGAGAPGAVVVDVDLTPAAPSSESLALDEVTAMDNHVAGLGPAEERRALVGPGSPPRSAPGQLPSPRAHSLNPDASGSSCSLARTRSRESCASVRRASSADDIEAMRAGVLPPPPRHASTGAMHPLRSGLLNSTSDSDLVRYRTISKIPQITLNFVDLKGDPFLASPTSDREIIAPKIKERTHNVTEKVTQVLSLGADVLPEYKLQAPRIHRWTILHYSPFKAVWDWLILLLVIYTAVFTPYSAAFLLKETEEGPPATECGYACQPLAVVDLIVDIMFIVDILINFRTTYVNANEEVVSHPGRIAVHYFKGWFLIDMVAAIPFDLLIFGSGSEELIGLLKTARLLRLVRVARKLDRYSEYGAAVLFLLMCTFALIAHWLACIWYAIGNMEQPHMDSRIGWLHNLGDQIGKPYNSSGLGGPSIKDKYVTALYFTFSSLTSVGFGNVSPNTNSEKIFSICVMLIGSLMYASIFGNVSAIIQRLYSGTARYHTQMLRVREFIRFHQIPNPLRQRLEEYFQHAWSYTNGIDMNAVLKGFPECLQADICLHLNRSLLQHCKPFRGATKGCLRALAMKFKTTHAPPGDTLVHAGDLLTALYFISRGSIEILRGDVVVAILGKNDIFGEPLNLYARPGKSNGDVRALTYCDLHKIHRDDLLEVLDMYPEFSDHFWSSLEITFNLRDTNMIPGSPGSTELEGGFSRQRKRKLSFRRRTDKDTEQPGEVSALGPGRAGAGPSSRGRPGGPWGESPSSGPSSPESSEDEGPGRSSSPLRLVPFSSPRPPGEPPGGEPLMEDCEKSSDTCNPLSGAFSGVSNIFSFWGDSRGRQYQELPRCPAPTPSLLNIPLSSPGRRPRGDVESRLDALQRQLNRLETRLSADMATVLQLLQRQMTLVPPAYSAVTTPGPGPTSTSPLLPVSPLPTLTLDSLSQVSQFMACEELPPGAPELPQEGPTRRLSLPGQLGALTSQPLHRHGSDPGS
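U2OS cells were transduced with wild-type KCNH2 virus (2.03 x 10^8 / mL) for 4 h at room temperature, then cultured overnight at 37 C. Thallium flux was read with FluxOr dye. Rate constants were normalized to DMSO controls.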
BCR signal inh: blocks chronic active B-cell receptor signaling; 0.05% of 340,000 active; AID 493014; ABC-DLBCL IkBa-CBG/CBR reporter, luminescence ratio, 4 h; Potency, µM (series often up to 46.1 µM), hits mostly inhibitors; active = well fitted inhibition curve with a large enough effect in the signal ratio, with a control signal flat, not every such curve was filed as active; inconclusive = small, poorly fitted or top-dose-only effect, or effect the other way, or a change in a side signal; the % refers to the signal ratio
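Cell line TMD8 (human ABC DLBCL), stably expressing tet-inducible CBG68-IkBa fusion and CBR; IMDM/0.5% FBS; cpd up to 46 uM; dox induction, 4 h, 37C/5% CO2; dual luminescence; green/red ratio; MG132 control.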
12-LOX inh: inhibitors of human 12S-lipoxygenase ALOX12; P18054; purified 12hLO, xylenol orange hydroperoxide absorbance; Potency, µM (titrated, usually from 108 µM), usual class: inhibitors; 1.1% of 580,000 active; AID 1671190; active = well fitted inhibition curve with a large enough effect; inconclusive = small, poorly fitted or top-dose-only effect, or another doubt; inactive = no such curve, though single readings can be large or run the other way
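Hydroperoxide product was detected by ferrous iron/xylenol orange as the 573 to 405 nm absorbance ratio. Arachidonic acid at 40 uM (final) was turned over for 30 min at room temperature by 150 nM human 12hLO, pH 7.0 Hepes buffer, after 15 min compound preincubation.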
ClpP mod: qHTS Assay for Activators of ClpP; ATP-dependent Clp protease proteolytic subunit (Bacillus subtilis (strain 168)), P80244; purified B. subtilis ClpP, FRET peptide cleavage, 20 min; Potency, µM (titrated, usually from 57.5 µM); 1.9% of 340,000 active; AID 651965, 2013; active = well fitted falling curve with a large enough effect; inconclusive = small, poorly fitted or top-dose-only effect; inactive = no such curve, though single readings can be large or run the other way; also: the source files actives as falling curves though it sought activators and does not explain the sign; nearly all actives have a fitted effect of over 65% in size
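Purified B. subtilis ClpP, 10 microg/mL final in Tris/HCl pH8 with KCl, BSA, glycerol and Tween-20, cleaved an Abz/nitrotyrosine-quenched decapeptide. Fluorescence (ex 320, em 430) was read at 0 and 20 min at room temperature. Delta was normalized to 5.8 microM ADEP and DMSO/no-enzyme controls.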
A number is an active result; n = inactive; u = inconclusive; x = not tested or not shown; [ ] = dose if it differs, or a comment.

SMILES	KCNH2 3.1 block	LDHA inh	KCNH2 WT inh	BCR signal inh	12-LOX inh	ClpP mod
Cc1cc(C)c(C)c(C(=O)C2OC(=O)C(C)(C)C(=O)C2(C)C)c1C (stereo not given)	n	n	n	u	n	n
N#Cc1c(-c2ccc(Cl)cc2)cc(-c2ccccc2)nc1SCC(=O)O	n	n	n	n	11.2µM	n
COC(=O)C1=C(C(=O)c2ccc(C)cc2)C(c2ccc(C(=O)OC)cc2)n2nnnc2N1 (stereo not given)	x	n	x	x	u	x
CCc1nc(Cn2cnc3c2c(=O)n(C)c(=O)n3C)cs1	x	n	x	x	u	x
O=C(Nc1c(NCc2ccccc2)c2ccccc2oc1=O)c1ccccc1F	x	n	x	x	n	x
N#C/C(=C/c1ccc(OCCOc2ccccc2)cc1)c1ccc(Cl)cc1Cl	x	n	x	x	u	x
COc1cccc(CN2C(=O)OC3(CCN(C(=O)c4cccc(C#N)c4)CC3)C2(C)c2cccnc2)c1 (stereo not given)	x	x	x	x	n	x
CC/C(=N\NC(=S)Nc1ccc(OC)cc1)c1ccc(OC(F)F)cc1	n	n	n	n	35µM	n
CNc1ccccc1C(=O)OCC(=O)N(CCOC)c1c(N)n(CC(C)C)c(=O)[nH]c1=O	n	n	n	n	n	22µM
N#CCSc1n[nH]c2nc3c(c(=O)n12)C1(CCCC1)Cc1ccccc1-3	n	n	n	u	n	15.8µM
COC(=O)c1c(C)sc(-c2c(-c3ccc4c(c3)OCCO4)[nH]c3c2c(=O)n(C)c(=O)n3C)c1O	x	n	x	x	n	n
COc1cc2ccccc2cc1C(=O)N1CCN(CC(=O)Nc2cccc(F)c2)CC1	x	n	x	x	n	x
CC1CC(C)(C)NCc2ccccc21 (stereo not given)	-89.3	n	n	n	n	n
COc1ccc2nc(-c3ccccc3)cc(C(=O)OCC(=O)NC3CC3)c2c1	n	n	n	n	n	10µM
CCc1noc(-c2ccn3c(CNC(=O)c4cccnc4)nnc3c2)n1	x	x	x	x	n	x
Cc1ccc(CNC(=O)N2CCC(c3noc(-c4ccccc4)n3)C2)cc1 (stereo not given)	x	x	x	x	n	x
Cc1ccc(-n2nc3cc(C)c(N)cc3n2)cc1	n	n	n	u	45µM	n
CCCCCC1=CCC/C1=N/NC(=S)NCCOC	x	n	x	x	40µM	x
Cc1ccc(NC(=O)CCC2CCCCC2)cc1	x	n	x	x	n	x
Oc1ccc(-c2csc(Nc3ncccn3)n2)cc1O	n	n	n	u	40µM	x
Cc1ccc(N(C(C)C(=O)NCc2cccnc2)S(C)(=O)=O)cc1C (stereo not given)	x	n	x	x	n	x
S=C(NC1CCCCC1)NN(c1ccccc1)c1ccccc1	n	n	n	n	40µM	n
CN(C)c1ccc(-c2csc(C(O)(c3ccccc3)C(F)(F)F)n2)cc1 (stereo not given)	x	n	x	x	18µM	u
OC(COc1ccc(Cl)cc1)CN1CCN(c2cccc(Cl)c2)CC1 (stereo not given)	-78	n	n	n	n	x
CCOC(=O)Cc1nnc(SC(C)C(=O)Nc2ccc(F)c(F)c2)n1C (stereo not given)	x	n	x	x	n	x
SMILES	KCNH2 3.1 block	LDHA inh	KCNH2 WT inh	BCR signal inh	12-LOX inh	ClpP mod
Cc1ccc(S(=O)(=O)CCC(=O)OCC(=O)NCCc2ccccc2)cc1	n	n	n	n	n	x
NCc1cccc(Oc2ncnc3ccccc23)c1	x	x	x	x	n[12.5 µM]	x
O=C(CN(c1ccc(Br)cc1)S(=O)(=O)c1ccc(Cl)c([N+](=O)[O-])c1)NCCc1ccccc1	n	n	n	n	n	25µM
C#Cc1cccc(NS(=O)(=O)c2cccs2)c1	x	n	x	x	n	x
CC1(C)Cc2ccccc2-c2nc(NCCO)n(-c3ccccc3)c(=O)c21	n	n	n	n	n	u
O=C(COc1ccc2c(-c3ccccc3)cc(=O)oc2c1)NCCCN1CCOCC1	n	n	n	u	n	n
O=C(O)/C=C/c1nc(-c2ccccc2)n2ccccc12	n	n	n	u	u	32µM
COc1ccc(Nc2nc(C)c(NC(=O)c3cccc(C)c3)c(Nc3ccc(OC)cc3)n2)cc1	x	n	x	x	35µM	x
